From PubChem BioAssay (EPA / NIEHS) come the findings set out here.

Several values for one entry are separate records, joined by “and”; a condition that tells them apart may be missing. Identical values can stand only once. Inconclusive results are not listed. The source holds several records for some structures; these can differ, active in one and inactive in another. Activity calls are given as the source filed them. The calls were made as follows: active = hit-call score of the fitted dose curve at least 0.9, where 1 is the maximum; inconclusive = response in the unintended direction; inactive = score below 0.9.

The AC50 is the concentration giving half of the maximal activity seen.

This experiment is described as follows: CCTE_Shafer_MEA_dev_bursting_electrodes_number: CCTE's Neural Network Formation Assay for Number of Bursting Electrodes, Shafer Lab (AID 2284043). The protocol:
CCTE_Shafer_MEA_dev assay is conducted using Axion Biosystems 48 well microelectrode array (MEA) plates and Maestro recording system. Each well of the MEA plate contains a grid of 16 microelectrodes embedded in the culture surface. Electrically active cells, such as neurons, can be cultured over the electrodes, and electrical activity in these cells can be recorded extracellularly. The spontaneous firing of neurons is captured from each electrode on a microsecond timescale providing both temporally and spatially precise data. […] The CCTE_Shafer_MEA_dev assay uses primary cultures of rat cortical neurons. Recordings are made on days post-plating 5, 7, 9 and 12. As these cultures mature over time, neural networks develop functional activity and form cohesive networks in which electrical activity can be highly coordinated. CCTE_Shafer_MEA_dev_bursting_electrodes_number is 1 of 19 assay components of the CCTE_Shafer_MEA_dev assay. It measures the number of electrodes in a well with a burst rate of at least 1 burst (temporally-clustered group of action potential firing) every 2 minutes during a recording in a microelectrode array (MEA) using Axion Biosystems Maestro 768 channel amplifier with the AxIS adaptive spike detector. To collapse across multiple recordings made on days post-plating 5, 7, 9 and 12, the trapezoidal area-under-the-curve of the component is calculated.Data from the assay component CCTE_Shafer_MEA_dev_bursting_electrodes_number was analyzed into 1 assay endpoint. This assay endpoint, CCTE_Shafer_MEA_dev_bursting_electrodes_number, was analyzed in the negative analysis fitting direction relative to DMSO as the negative control and baseline of activity. Using a type of functional reporter, gain or loss-of-signal activity can be used to understand electrical activity.
On the day prior to culture, each well was coated thoroughly with 150 uL of 0.05% polyethyleneimine (PEI, Sigma Cat P3143) in 50 mM HEPES (Sigma Cat H7523) at a pH of 8. The plate was incubated at 37C for one hour. PEI was rinsed out with 500 uL of sterile water three times. Plates were stored at 4C until the day of culture. This culture was plated at a seeding density of 1.5 x 10^5 cells/well on a 48-well MEA plate, prepared as described above. Cells were administered via a 25 uL media/laminin ([…]; Sigma Cat L2020-1MG) drop directly onto the microelectrode array, as adding the cells with the laminin results in better attachment than pre-coating with laminin. After 2 hours, an additional 475 uL of cortical media was added and the cells returned to the incubator. Exposure starts at day 0 of plating and is continued over twelve days of network development until the experiment is terminated. Cells are fed with fresh medium on DIV 5 and 9, following the recordings on those days. The entire volume of media in the well is exchanged and any vehicle or compound treatment is renewed. Complete details are found in OP-NHEERL/ISTD/SBB/TJS/2015-03-r0 (available on request, email shafer.tim@epa.gov). Measurement of the electrical activity is non-invasive, and recordings can be made from the same plate over multiple different days of the culture. In cortical neurons, this allows for the measurement of extracellular action potentials over the period during which networks form in the MEA plate.
For the compound `CCOP(=O)(NC(C)C)Oc1ccc(SC)c(C)c1` (configuration not stated), the AC50 is 32.3 µM (active) and the result was inactive. In the case of `CCOP(=S)(OCC)SCCSCC`, the compound was called inactive.

For the compound `CN1COCN(Cc2cnc(Cl)s2)C1=N[N+](=O)[O-]`, the compound was classed as inactive.

Regarding `CCOP(=S)(Oc1cnc(C(C)(C)C)nc1)OC(C)C` (configuration not stated), the AC50 was 91.8 µM (active) and 12 µM (active).

For `C[Si](Cn1cncn1)(c1ccc(F)cc1)c1ccc(F)cc1`, the AC50 is 8.85 µM (active). As for `CC(C)=CC1C(C(=O)OCN2C(=O)C3=C(CCCC3)C2=O)C1(C)C` (configuration not stated), the outcome was inactive. For the compound `CC(C)[C@H](C(=O)O[C@H](C#N)c1cccc(Oc2ccccc2)c1)c1ccc(Cl)cc1`, the AC50 was 4.15 µM (active). As to `CCOP(=S)(OCC)Oc1ccc2c(C)c(Cl)c(=O)oc2c1`, the AC50 was 50 µM (active). On to `CCCSP(=O)(OCC)Oc1ccc(Br)cc1Cl` (configuration not stated), for which the compound was classed as inactive.

Consider `S=C1NCCN1`, for which the call was inactive. Same read-out and setting: for `CC(=NC#N)N(C)Cc1ccc(Cl)nc1` the value was “inactive”. As to `CCOP(=S)(OCC)Oc1ccc([N+](=O)[O-])cc1`, the result was inactive. For the compound `CC[C@H](C)[C@H]1O[C@]2(C=C[C@@H]1C)C[C@@H]1C[C@@H](C/C=C(\C)[C@@H](O[C@H]3C[C@H](OC)[C@@H](O[C@H]4C[C@H](OC)[C@@H](NC)[C@H](C)O4)[C@H](C)O3)[C@@H](C)/C=C/C=C3\CO[C@@H]4[C@H](O)C(C)=C[C@@H](C(=O)O1)[C@]34O)O2`, the AC50 is 43.5 nM (active) and 3.01 nM (active).

Turning to `C=C(C)[C@H]1Cc2c(ccc3c2O[C@@H]2COc4cc(OC)c(OC)cc4[C@@H]2C3=O)O1`, the AC50 was 22.8 nM (active) and 12.4 nM (active). Same read-out and setting: for `CON=C(C(=O)OC)c1ccccc1CON=C(C)c1cccc(C(F)(F)F)c1` the value was 728 nM (active) and 758 nM (active); for `O=[N+]([O-])c1cc(C(F)(F)F)c(Cl)c([N+](=O)[O-])c1Nc1ncc(C(F)(F)F)cc1Cl`, 0.374 µM (active). For the compound `CC(Oc1cccc(Cl)c1)C(=O)O` (configuration not stated), the outcome was inactive. In the case of `COP(=O)(OC)C(O)C(Cl)(Cl)Cl` (configuration not stated), the AC50 was 36.9 µM (active) and 15 µM (active). For the compound `CC1=NNC(=O)N(/N=C/c2cccnc2)C1`, the result was inactive. In the case of `CN(C)[C@@H]1C(=O)C(C(N)=O)=C(O)[C@@]2(O)C(=O)C3=C(O)c4c(O)cccc4[C@@](C)(O)[C@H]3[C@H](O)[C@@H]12`, the AC50 was 22.7 µM (active). Consider `CSC1=N[C@@](C)(c2ccccc2)C(=O)N1Nc1ccccc1`, for which the result was inactive. For `COP(=O)(OC)OC(Br)C(Cl)(Cl)Br` (configuration not stated), the AC50 was 6.36 µM (active) and 12.9 µM (active). On to `CCOP(=S)(OCC)OC(Cl)C(Cl)(Cl)Cl` (configuration not stated), for which the AC50 was 31.8 µM (active) and 23.2 µM (active).

Consider `C[N+]1(C)CCCCC1`, for which the call was inactive. With `CC(C)N(C(=O)SCC(Cl)=C(Cl)Cl)C(C)C`, the AC50 is 15 µM (active). For `CCOP(=O)(OCC)Oc1cc(C)nc(C(C)C)n1`, the call was inactive.

For `CCOP(=S)(OCC)Oc1cc(C)nc(C(C)C)n1`, the AC50 is 60.2 µM (active). `COP(=O)(NC(C)=O)SC` (configuration not stated): the compound was classed as inactive. Consider `C#CCC1=C(C)C(OC(=O)C2C(C=C(C)C)C2(C)C)CC1=O` (configuration not stated), for which the AC50 is 4.27 µM (active). Turning to `CCCSP(=O)(OCC)SCCC`, the AC50 is 24.9 µM (active) and 22.7 µM (active). Regarding `CCCCSP(=O)(SCCCC)SCCCC`, the AC50 is 32 µM (active) and 15.8 µM (active).
